# According to PubChem BioAssay AID720641 (ICCB-Longwood Screening Facility, Harvard Medical School, 2013):
# Where “and” joins values, the source holds several entries; their conditions need not be identical. Identical values can stand only once. In all, about 170,000 compounds went through this assay and about 900 (0.53%) were called active.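 Rule for the calls: active = relative growth at most 50% at the other temperature and 20+ points below 30 °C, or under 10% at both; inactive = the rest, inconclusive results apart.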 The sample as a whole holds a higher share of actives than the screen did.
# Test: Staphylococcus aureus RN4220 growth blockers – two temperatures, LtaS inhibitor project, primary screen (AID 720641)
# Details: S. aureus RN4220 growth, OD600, 20 h, 42 °C, stronger effect = lower value
Structure (SMILES),relative growth,relative growth (measured here: growth at 30 °C)
CN(C)[C@@H]1C(=O)C(C(N)=O)=C(O)[C@@]2(O)C(=O)C3=C(O)c4c(O)ccc(Cl)c4[C@@H](O)[C@H]3C[C@@H]12,-0.41% (active),-1%
COc1ccc(/C=C/C(=O)N2CCCC2)cc1OC,81.4% (inactive),88.8%
O=C(NCCc1ccccc1)c1ccc(C(=O)c2ccccc2)o1,99.2% (inactive),94.2%
CO[C@@H]1[C@@H](OC(N)=O)[C@H](O)[C@H](Oc2ccc3c(O)c(NC(=O)c4ccc(O)c(CC=C(C)C)c4)c(=O)oc3c2C)OC1(C)C,-0.38% (active),0.14%
O=C(CSc1ccccn1)Nc1cc(C(F)(F)F)cc(C(F)(F)F)c1,112% (inactive),86.3%
O=S(=O)(NC1CCCC1)c1ccc(S(=O)(=O)N2CCN(c3ncccn3)CC2)cc1,100% (inactive),79.4%
Cc1cccc(Nc2cc(C)nc(-n3nc(C)cc3C)n2)c1,-0.22% (active),-0.24%
Cc1cc(C)c(NC(=O)CSC2=NN3CCCC(=O)N=C3S2)c(C)c1,95% (inactive),89%
CCOC(=O)N1CCC(N2Cc3cccc(C(=O)NC4CCN(Cc5ccccc5)CC4)c3C2=O)CC1,92.7% (inactive),86.6%
O=C(/C=C/c1ccccc1)OCC(=O)N1CCc2ccccc21,134% (inactive),88.3%
CC(=O)OCC(=O)CC12CC3CC(CC(C3)C1)C2,83.3% (inactive),93.7%
C=CCNC(=O)c1ccc(S(=O)(=O)N(CC)c2ccccc2)cc1,99.8% (inactive),91%
CCC(CC)C(=O)N(c1ccc(OC)cc1OC)C1C=CS(=O)(=O)C1 (stereo not drawn),99.8% (inactive),90.8%
CCc1nnc(NC(=O)C2CCCN2S(=O)(=O)c2ccccc2)s1 (stereo not drawn),119% (inactive),89.3%
COc1ccccc1NC(=O)Oc1ccc2ccncc2c1,105% (inactive),97.9%
N#CCSc1ccccc1NC(=O)CN1CCc2sccc2C1c1cccs1 (stereo not drawn),94.4% (inactive),87%
Sc1ccc2ccccc2c1,82.2% (inactive),91%
COc1ccc(C(C(=O)NC2CCCC2)N(C(=O)c2ccn[nH]2)c2ccc(F)cc2)cc1OC (stereo not drawn),113% (inactive),89%
CSCCC(=O)Nc1nc2ccccc2[nH]1,113% (inactive),87.5%
O=C(O)C1CCC(CNS(=O)(=O)c2ccc(Br)cc2)CC1 (stereo not drawn),108% (inactive),96.5%
CN(C(=O)c1cccnc1Cl)C1CCS(=O)(=O)C1 (stereo not drawn),115% (inactive),88.3%
CN(C)C(=O)c1csc(C2COc3ccccc3O2)n1 (stereo not drawn),93.5% (inactive),87.9%
CC(C)NC(=O)COc1ccc(-c2nn(C)c(=O)c3ccccc23)cc1,92.3% (inactive),86.8%

Structure (SMILES),relative growth,relative growth (measured here: growth at 30 °C)
CS(=O)(=O)c1ccc(-c2nnc(NC(=O)c3ccc4c(c3)OCCO4)o2)cc1,84.8% (inactive),85.3%
COc1cc(/C=C/C(=O)OCC(N)=O)ccc1OCC#N,46.3% (active),78.8%
O=S(=O)(Cc1ccccc1)CC(O)COc1ccc(OC(F)(F)F)cc1 (stereo not drawn),102% (inactive),85%
CC1CCCCN1S(=O)(=O)c1ccc(I)cc1 (stereo not drawn),103% (inactive),105%
Cc1oc2c(F)c(F)c(F)c(F)c2c1S(=O)(=O)Nc1cccc(C(F)(F)F)c1,8.52% (active),1.85%
COc1ccc(C2=NC(C)(C)N(CC(=O)Nc3ccccc3)C2=O)cc1,115% (inactive),93.8%
Cc1ccc2nc(Nc3ccccc3)cc(C)c2c1,75.4% (inactive),74.3%
CC(=O)N1CC=C(c2ccc(O)cc2)CC1,37.5% (inactive),31.2%
CCN1CCN(C(=O)N[C@@H](C(=O)N[C@@H]2C(=O)N3C(C(=O)O)=C(CSc4nnnn4C)CS[C@H]23)c2ccc(O)cc2)C(=O)C1=O,-0.62% (active),-0.46%
c1ccc(-c2nc3ccccc3nc2N2CCCC2)cc1,97.9% (inactive),98.8%
O=C(CSc1nnc(-c2ccccc2)o1)N(CC1CCCO1)c1nc2ccccc2s1 (stereo not drawn),101% (inactive),92.8%
CN(C)c1ccc(Nc2nc3ccccc3nc2NS(=O)(=O)c2cccs2)cc1,105% (inactive),95.9%
C=CCn1c(SCC(=O)Nc2sc(C(=O)OC)c(C)c2C(=O)OC)nc2ccccc21,103% (inactive),90.4%
O=C(CSc1nc2ccsc2c(=O)n1Cc1ccccn1)Nc1nccs1,94% (inactive),87.2%
COc1cc(C2C(C(=O)Nc3ccccn3)=C(C)NC3=C2C(=O)CCC3)cc(OC)c1OC (stereo not drawn),98.5% (inactive),93.4%
Cc1ccc(CNCc2cccn2-c2sc(C)c(C)c2C(=O)O)cc1,87.6% (inactive),76.5%
CCCCN(CC)S(=O)(=O)c1ccc(C(=O)Nc2nnc(-c3ccc(Cl)s3)o2)cc1,0.22% (active),0.29%
CC1(C)S[C@@H]2[C@H](N=CN3CCCCCC3)C(=O)N2[C@H]1C(=O)O,93.7% (inactive),82.3%
O=C(Oc1ccc(Cl)cc1)c1csc(C2COc3ccccc3O2)n1 (stereo not drawn),92.8% (inactive),92.7%
c1ccc2c(c1)CC(Nc1ccc3cn[nH]c3c1)C2,1.74% (active),1.83%
CC1CCCCN1S(=O)(=O)CCNC(=O)c1ccccc1 (stereo not drawn),85.7% (inactive),88.4%
CCn1c(SCc2c(C)noc2C)nc2cc(S(=O)(=O)N3CCOCC3)ccc21,63.8% (inactive),94%
COc1ccc(-c2csc3ncnc(NCCSCc4ccco4)c23)cc1,67.1% (inactive),66.9%

Structure (SMILES),relative growth,relative growth (measured here: growth at 30 °C)
CC(=O)Nc1ccc2c(c1)CN(C1CCCCC1)CO2,90.6% (inactive),87.6%
CSc1nc(C)cc(=O)[nH]1,139% (inactive),90.7%
Cc1c(C(=O)NC2CCCC2)oc2ccc(S(=O)(=O)N(C)C3CCCCC3)cc12,142% (inactive),89.2%
CCOC(=O)N1CCN(CC(=O)NCCc2ccc(Cl)cc2Cl)CC1,90.9% (inactive),81.3%
Cc1ccc(-n2c(C)ccc2C)cc1,97.4% (inactive),101%
CCOC(=O)CN1C(=O)S/C(=C\c2ccc(-c3ccc(Cl)cc3Cl)o2)C1=O,89.9% (inactive),87%
O=C(N/C=C/c1ccsc1)Nc1cc(C(F)(F)F)cc(C(F)(F)F)c1,-2.07% (active),-0.58%
CC(Oc1ccccc1)C(=O)N[C@@H]1C(=O)N2[C@@H]1SC(C)(C)[C@@H]2C(=O)O (stereo partly drawn),-1.13% (active),-0.8%
COC(=O)CN1C(=O)CSc2ccc(S(=O)(=O)Nc3cc(C)ccc3C)cc21,112% (inactive),94%
Cc1nc(/N=C(/N)NC(=O)Cc2ccccc2)nc2ccccc12,93.2% (inactive),87.1%
COC(=O)c1ccc(C)c(NS(=O)(=O)c2ccc3c(c2)c(=O)sn3C)c1,0.12% (active),0.2%
Cc1c2cn[nH]c(=O)c2c(C)n1Cc1ccccc1,88.3% (inactive),75.2%
c1snnc1C12CC3CC(CC(C3)C1)C2,103% (inactive),109%
Cc1cccc(C)c1Nc1c(-c2ccccc2O)nc2ncccn12,99.7% (inactive),86.4%
O=C(Nc1ccccc1)Nc1ccc(Cl)c(Cl)c1,2.14% (active),2.42%
Cc1ccc(Nc2c(-c3ccc(C)s3)nc3ccccn23)cc1,107% (inactive),89.8%
CC(C)Oc1ccc(C(=O)Nc2ccnn2C2CCCCC2)cc1,105% (inactive),98.1%
CCNS(=O)(=O)c1ccc(NC(=O)Nc2cccc(C(F)(F)F)c2)cc1,98.8% (inactive),83.1%
O=C(O)CCCC(=O)Nc1cc(C(F)(F)F)cc(C(F)(F)F)c1,101% (inactive),71.5%
CCOc1ccc(CNC(=O)c2ccc(CS(=O)c3ccccc3)o2)cc1 (stereo not drawn),101% (inactive),79.9%
Clc1ccc(C(Cn2ccnc2)OCc2ccsc2Cl)c(Cl)c1 (stereo not drawn),-0.03% (active) and -0.62% (active),0.13% and 0.06%
O=C(Nc1ccc(Cl)c(Cl)c1)Nc1ccnn1C1CCCCC1,-0.5% (active),-0.69%
Cc1ccc2nc(COC(=O)Cn3[nH]c(=O)c4ccccc4c3=O)cc(=O)n2c1,78.6% (inactive),90.7%

Structure (SMILES),relative growth,relative growth (measured here: growth at 30 °C)
CSc1ccc(Cl)c(C(=O)OCC(=O)N2CCC(C)CC2)c1,102% (inactive),82%
c1ccc2cc3cnccc3cc2c1,3.61% (active),2.36%
COc1ccc(N=C2SCCCN2C(=O)C2CCCC2)cc1OC,94.4% (inactive),86%
CCOC(=O)Nc1nc2c(ccc3ccccc32)s1,92.4% (inactive),91.2%
N#C/C(=C\c1ccccc1F)c1ccccc1,110% (inactive),92.3%
NC(=O)c1ncoc1-c1cccc(Cl)c1,108% (inactive),76%
O=C(COC(=O)c1n[nH]c2ccccc12)Nc1ccc(N2CCOCC2)cc1,104% (inactive),96.3%
COC(=O)c1ccc(NS(=O)(=O)c2cc(C(=O)OC)n(C)c2)cc1,106% (inactive),88%
COCCn1c(SC)nc2c(c1=O)SCC2,96% (inactive),94.8%
Cc1ccc(OC(=O)c2cc3ccccc3o2)cc1,0.01% (active),-0.88%
CSc1n[nH]c(-c2ccco2)n1,101% (inactive),107%
Nc1ccc(C(=O)Nc2ccc(C(=O)O)cc2N)cc1,108% (inactive),98.5%
CC1CCCCN1S(=O)(=O)c1ccc(F)c(C(=O)Nc2ccccc2C(F)(F)F)c1 (stereo not drawn),98.5% (inactive),90%
O=C(Nc1nnc(C2CC2)s1)c1cc(Cl)sc1Cl,77.4% (inactive),68.7%
CC(=O)N1CC(C(=O)Nc2cccc(-c3nnc4n3CCCCC4)c2)Oc2ccccc21 (stereo not drawn),78.4% (inactive),92.9%
Cc1cc(NC(=O)c2cc3ccc4cccnc4c3[nH]2)no1,108% (inactive),92.6%
CC(Oc1ccccc1)C(=O)NC1CCCCC1 (stereo not drawn),110% (inactive),98.3%
Oc1c(Cl)cc(Cl)c(Cl)c1Cc1c(O)c(Cl)cc(Cl)c1Cl,-0.02% (active),-0.87%
CCCCc1c(COC)nc(-c2ccc(Cl)cc2)[nH]c1=O,122% (inactive),53%
CCOC(=O)CSc1ccccn1,94.9% (inactive),101%
